Assay results from PMC5540273 (PLoS ONE, 2017).

Experiments:
Settings in all cases: concentration: 1 μM, replicates: in singlicate; n = 1
[1] = tested on: T1, IKK-alpha
T1 construct: gene CHUK

[2] = tested on: T2, IKK-beta
T2 construct: gene IKBKB

[3] = tested on: T3, IKK-epsilon
T3 construct: gene IKBKE

[4] = tested on: INSRR
[5] = tested on: INSR
[6] = tested on: IRAK1
[7] = tested on: IRAK3
[8] = tested on: IRAK4
[9] = tested on: ITK
[10] = tested on: JAK1(JH1domain-catalytic)
[11] = tested on: JAK1(JH2domain-pseudokinase)
[12] = tested on: JAK2(JH1domain-catalytic)
[13] = tested on: JAK3(JH1domain-catalytic)
[14] = tested on: T4, JNK1
T4 construct: gene MAPK8

[15] = tested on: T5, JNK2
T5 construct: gene MAPK9

[16] = tested on: T6, JNK3
T6 construct: gene MAPK10

[17] = tested on: KIT-autoinhibited
[18] = tested on: KIT
[19] = tested on: LATS1
[20] = tested on: LATS2
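Also: KINOMEscan kinase panel screen.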

SMILES | %Inh [1] [%] | %Inh [2] [%] | %Inh [3] [%] | %Inh [4] [%] | %Inh [5] [%] | %Inh [6] [%] | %Inh [7] [%] | %Inh [8] [%] | %Inh [9] [%] | %Inh [10] [%] | %Inh [11] [%] | %Inh [12] [%] | %Inh [13] [%] | %Inh [14] [%] | %Inh [15] [%] | %Inh [16] [%] | %Inh [17] [%] | %Inh [18] [%] | %Inh [19] [%] | %Inh [20] [%]
Cc1ccc(C(=O)N2CC[C@@H](O)C2)cc1-n1c(C)cc(OCc2ccc(F)cc2F)c(Br)c1=O | 0 | 0 | 0 | 0 | 0 | 0 | 0 | 0 | 0 | 0 | 48 | 0 | 1 | 14 | 0 | 0 | 0 | 87 | 0 | 0
Cn1cc(-c2ccc3c(c2)CCN3C(=O)Cc2cccc(F)c2)c2c(N)ncnc21 [GSK2603358] | 15 | 43 | 76 | 0 | 0 | 41 | 0 | 22 | 11 | 18 | 0 | 17 | 0 | 12 | 19 | 3 | 7 | 100 | 0 | 13
CC(C)c1nc(-c2cccc(NS(=O)(=O)c3c(F)cccc3F)c2F)c(-c2ccnc(Nc3ccc(N4CCOCC4)nc3)n2)s1 [GSK2008607] | 0 | 4 | 85 | 4 | 4 | 17 | 16 | 10 | 97.4 | 1 | 0 | 91.2 | 99.6 | 3 | 40 | 15 | 0 | 99.9 | 0 | 11
CN(C)Cc1ccc(-c2ccc3c(Nc4ccc(Oc5ccccn5)cc4)ccnc3c2)o1 [GW567148] | 27 | 7 | 27 | 0 | 6 | 21 | 22 | 0 | 15 | 0 | 0 | 18 | 0 | 19 | 4 | 0 | 0 | 92.8 | 0 | 0
Fc1ccc(-c2ncn(C3CCNCC3)c2-c2ccnc(Oc3ccc(-c4ccccc4)cc3)n2)cc1 [SB-245391] | 32 | 32 | 0 | 37 | 22 | 11 | 0 | 0 | 0 | 10 | 0 | 50 | 41 | 36 | 66 | 46 | 0 | 17 | 0 | 21
CN(C)S(=O)(=O)c1cc(-c2ccc3nccc(-c4cccc(S(N)(=O)=O)c4)c3c2)cnc1N [GSK1669921] | 0 | 0 | 0 | 24 | 42 | 0 | 29 | 9 | 16 | 12 | 12 | 24 | 0 | 17 | 0 | 0 | 0 | 21 | 0 | 14
Clc1ccc(-c2nn3ncccc3c2-c2ccnc(Nc3ccc4c(c3)OCCO4)n2)cc1 [GW829116] | 0 | 0 | 17 | 0 | 0 | 0 | 0 | 0 | 0 | 0 | 17 | 2 | 0 | 99.2 | 99.9 | 100 | 36 | 99.9 | 0 | 0
O=C(NC1CCN(c2ccnc(Nc3ccc(F)cc3)n2)C1)c1cc2ccccc2s1 (centres unmarked) [GSK1379716] | 21 | 0 | 15 | 0 | 70 | 32 | 11 | 17 | 21 | 29 | 0 | 0 | 0 | 24 | 29 | 13 | 0 | 21 | 7 | 0
Cl.NC(=O)c1cccc(Nc2nccc(Nc3ccc(Oc4c(Cl)cccc4Cl)c(Cl)c3)n2)c1 [GW659009] | 0 | 0 | 0 | 0 | 0 | 0 | 90 | 0 | 98.7 | 9 | 0 | 72 | 0 | 26 | 5 | 1 | 0 | 17 | 0 | 0
O=C(Nc1cccc(-c2nn3ccccc3c2-c2ccnc(Nc3cccc(C(F)(F)F)c3)n2)c1)c1c(F)cccc1F [GSK292658] | 0 | 3 | 1 | 12 | 16 | 0 | 0 | 12 | 6 | 0 | 0 | 26 | 0 | 3 | 0 | 0 | 0 | 94.6 | 0 | 6
